# Shown are actives, neighbours in structure and some others; about 19% of the full set was active somewhere.
# TDP1 cell CPT: growth inhibition of DT40 Tdp1-/-;hTDP1 cells with camptothecin (screen for TDP1 inhibitors); chicken DT40 Tdp1-/-;hTDP1 cells + 20 nM CPT, ATP luminescence, 48 h; Potency, µM (series often up to 46.2 µM), for inactives: at the top dose activity change, negative = growth inhibition, actives largely listed as inhibitors; 12% of 420,000 active; further: potency means the concentration at half of the fitted maximal effect; nearly all actives have a fitted effect of over 55% in size
#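 Chicken DT40 Tdp1-/- cells complemented with human TDP1, 400 cells/well, exposed to compounds plus 20 nM camptothecin for at least 48 h at 37 C; viability read as ATP content by CellTiter-Glo luminescence.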
# DT40 TDP1 no CPT: qHTS for Inhibitors of human tyrosyl-DNA phosphodiesterase 1 (TDP1): qHTS in cells in absence of CPT. DT40 Tdp1-/- hTDP1 cells, no CPT, ATP luminescence, 48 h. Potency, µM (titrated, usually from 46.2 µM), for the others: at the top dose activity change, negative = growth inhibition, actives largely listed as inhibitors. 15% of 420,000 active. AID 686978, 2013; further: potency means the concentration at half of the fitted maximal effect; nearly all actives have a fitted effect of over 55% in size
#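 Cells were dispensed at 400 per well, compounds added by pin tool, plates incubated ≥48 hr at 37 °C, then CellTiter-Glo added for 30 min at room temperature before luminescence reading. Line: DT40 Tdp1-/- complemented with hTDP1; camptothecin omitted.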
# TDP1 block: TDP1 (human) enzyme inhibition; recombinant TDP1, AlphaScreen DNA substrate cleavage; Potency, µM (top dose mostly 130 µM), without a hit: top-dose activity change, negative = inhibition, usual class: inhibitors; 0.28% of 350,000 active; further: potency means the concentration at half of the fitted maximal effect; nearly all actives have a fitted effect of over 40% in size
# Target sequence (Q9NUW8 whole entry, looked up): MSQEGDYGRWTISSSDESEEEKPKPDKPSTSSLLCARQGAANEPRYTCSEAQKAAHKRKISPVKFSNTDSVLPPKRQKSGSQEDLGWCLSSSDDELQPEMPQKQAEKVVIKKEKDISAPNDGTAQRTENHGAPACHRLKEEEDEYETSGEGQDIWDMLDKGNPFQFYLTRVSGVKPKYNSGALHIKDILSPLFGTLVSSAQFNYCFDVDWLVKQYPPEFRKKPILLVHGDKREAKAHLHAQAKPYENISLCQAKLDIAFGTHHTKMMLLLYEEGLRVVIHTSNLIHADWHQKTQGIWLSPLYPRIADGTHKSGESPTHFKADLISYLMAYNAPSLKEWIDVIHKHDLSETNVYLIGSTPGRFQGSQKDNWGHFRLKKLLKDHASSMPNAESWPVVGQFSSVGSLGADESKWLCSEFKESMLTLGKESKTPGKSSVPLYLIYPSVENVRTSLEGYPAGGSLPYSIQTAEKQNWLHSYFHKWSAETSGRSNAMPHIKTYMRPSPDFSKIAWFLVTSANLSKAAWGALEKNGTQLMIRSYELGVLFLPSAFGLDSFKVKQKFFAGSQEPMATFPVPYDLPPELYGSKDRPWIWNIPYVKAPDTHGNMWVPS
#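 Compounds were preincubated with Tdp1 (1 nM final) for 15 min at room temperature before substrate (15 nM final) started a 5 min reaction; beads (10 ug/ml final) were then added for 10 min before AlphaScreen detection.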
# IL-1B inflam inh: inhibitors of inflammasome signaling (IL-1 beta secretion); THP-1 LPS/ATP IL-1B secretion, AlphaLISA, 16 h; active compounds read low; activity change, % at 57.5 µM; 4.7% of 360,000 active; AID 743279; in the data active means activity change below about -50%; inconclusive means mostly about -30% to -49%
#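 THP-1 cells pretreated 1 hr with compounds (up to 57.5 uM final), then stimulated with LPS (250 ng/mL final) plus ATP (1.25 mM final); secreted IL-1B measured by AlphaLISA after 16 hr, decreased signal indicating inhibition.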
# Giardia killer: Giardia lamblia killing | 0.15% of 340,000 active | activity change, % at 7.66 µM, hits read low | Giardia lamblia trophozoite viability; in the data active means activity change below about -80%; inconclusive means between about -30% and that limit;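 further: parasites exposed to compound for two days anaerobically before the ATP read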
#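 Killing of trophozoites was scored by loss of ATP luminescence after a 48 hrs anaerobic exposure to compounds at 37 deg C, using 100 cells per well.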
# ELG1 repair inh: inhibitors of ELG1-dependent DNA repair in HEK293T cells. AID 504467. Potency, µM (series often up to 46.1 µM), inactives show at the highest dose activity change, negative = inhibition, most hits filed as inhibitors. 2.3% of 330,000 active. HEK293T ELG1-luciferase reporter, luminescence, 16 h; DNA damage induced by 5-fluorouridine; further: potency means the concentration at half of the fitted maximal effect; nearly all actives have a fitted effect of over 55% in size
#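 Luminescence from the luciferase reporter, measured 30 min after ONE-Glo reagent at room temperature, was the read-out. Beforehand, 2,000 cells per well were exposed for 16 hr at 37 °C to 5-fluorouridine together with compound or vehicle.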
# * hit, by the source's call; ? = inconclusive; . = no result shown; [ ] = dose if it differs, or a comment. Unless noted, the call rests on the fitted dose curve; in most records, active means well fitted curve in the direction sought with a large enough effect; inconclusive means small, poorly fitted or top-dose-only effect, or another doubt; inactive means no such curve, though single readings can be large; an effect the other way counts as inactive or inconclusive. On the % scale 0 is the no-effect control and ±100 the full control effect.
SMILES,TDP1 cell CPT,DT40 TDP1 no CPT,TDP1 block,IL-1B inflam inh,Giardia killer,ELG1 repair inh
O=C(CO/N=C/c1ccc(OC(F)F)cc1)NC1CCCCCC1,?,?,0.0%,-56.5*,3.8,?
Cc1ccnc(NC(=O)c2oc3ccccc3c2C)c1,?,?,.,53.9,-11.2,?
CC(C)Cc1ccc(S(=O)(=O)NCC2CCCO2)cc1 (stereo unspecified),?,?,3.7%,27.2,16.6,-26.0%
Cc1cccc(NS(=O)(=O)c2ccc(NC(=O)CN(c3cc([N+](=O)[O-])ccc3C)S(C)(=O)=O)cc2)c1,16.4µM*,?,5.3%,?,0.3,-11.9%
Cc1ccc(CN2CCN(Cc3cc(=O)c4ccccc4[nH]3)CC2CCO)o1 (stereo unspecified),0.5%,17.1%,3.6%,-3.0,-8.0,10.5%
COc1cc2c(c3oc(-c4ccccc4)cc(=O)c13)C=CC(C)(C)O2,16.4µM*,25.9µM*,3.8%,15.6,?,-6.9%
CCCCCCSc1nsc(NC(=O)CCC)n1,-4.2%,?,0.0%,7.6,3.3,?
CCn1nc(C(=O)NCc2nnc3ccccn23)c2ccccc2c1=O,1.5%,2.8%,-5.6%,10.7,16.0,25.4%
CCNc1ncc2nc(-c3ccc(F)cc3)c(=O)n(Cc3ccc(F)cc3)c2n1,-14.0%,5.1%,.,.,.,.
CCc1nn(CC(=O)N2CCCCC2)c(=O)c2cc3sc(C)cc3n12,-14.1%,-19.3%,-1.0%,.,.,.
Cc1ccc(N/C(N)=N/c2nc(C)cc(N3CCCCC3)n2)c(C)c1,2.31µM*,2.59µM*,-0.6%,-103.0*,7.1,16.4µM*
C=CCC1C=C(Cc2ccccc2)CC(CC=C)N1 (stereo unspecified),18.4µM*,23.1µM*,7.0%,-3.3,-23.0,-6.2%
Cc1cc(C)cc(NC(=O)C2C3C=CC4(O3)C2C(=O)N(CCN2CCCCC2)C4C(=O)NC2CCCCC2)c1 (stereo unspecified),-3.9%,-22.7%,9.9%,-11.2,0.3,0.2%
O=C(OCc1cn([C@@H]2C[C@H](c3ccc(Cl)cc3)N(C(=O)c3cccs3)C[C@H]2O)nn1)c1ccccc1,-5.4%,?,.,-4.2,.,.
CCOC(=O)C1c2cccc(O)c2CCN1C(C)=O (stereo unspecified),60.9%,-2.6%,.,2.4,.,.
CC(=O)c1ccc(Nc2nc(C(C)N)cs2)cc1 (stereo unspecified),3.9%,0.5%,.,-26.0,.,.
CCn1c2ccccc2c2cc(C3C(C#N)=C(N)Oc4n[nH]c(COC)c43)ccc21 (stereo unspecified),?,25.9µM*,9.8%,?,1.0,?
Cc1cc(C(=O)Nc2ccc(C#N)cc2)on1,1.0%,11.0%,.,-11.4,0.2,-1.2%
O=C(CCN1C(=O)/C(=C/c2ccc(F)cc2)SC1=S)NNC(=O)c1ccncc1,?,?,4.9%,1.6,-2.4,-11.7%
CCOC(=O)c1[nH]c2ccc(OCC)cc2c1NC(=O)CN1CCN(c2ccccc2)CC1,20.6µM*,?,4.1%,-18.7,0.1,?
CCOC(=O)c1c(NC(=O)CSc2cn(CCNC(=O)c3ccccc3F)c3ccccc23)sc2c1CCCC2,16.4µM*,16.4µM*,1.9%,.,.,.
Cc1nn(-c2nc3ccccc3[nH]2)c(=O)c2ccccc12,1.84µM*,2.06µM*,-6.0%,-15.8,-96.9*,?
O=C(c1ccc(Cl)cc1)C1CCN(Cc2ccccc2)CC1,?,?,.,-13.4,?,-5.6%
O=C(COC(=O)c1cccnc1SCC(=O)NCc1ccccc1)NCc1ccccc1,23.1µM*,?,2.3%,7.3,-7.1,-12.2%
COc1cccc(C(=O)NCc2cn3ccccc3n2)c1,2.5%,16.9%,11.4%,.,.,.
SMILES,TDP1 cell CPT,DT40 TDP1 no CPT,TDP1 block,IL-1B inflam inh,Giardia killer,ELG1 repair inh
COc1ccccc1NC(=O)Nc1ccc(NC(=O)c2ccccc2O)cc1,-26.6%,29.1µM*,.,?,25.7,-0.5%
c1ccc(-c2nnc(CN3CCCc4ccccc43)o2)cc1,?,23.1µM*,11.6%,16.4,25.9,?
CC(=O)N1c2c(cc(Br)cc2S(=O)(=O)NCc2ccccc2Cl)CC1C (stereo unspecified),?,?,8.8%,.,.,.
CSc1ccc(C(=O)C2CCCN(C(=O)CCc3c(C)nn(C)c3C)C2)cc1 (stereo unspecified),10.3µM*,8.2µM*,.,-12.0,1.6,.
COc1ccc(Oc2ncc3nc(-c4cc(F)cc(F)c4)c(=O)n(C[C@H]4CCCO4)c3n2)cc1,?,-13.4%,.,.,.,.
CC(=O)c1cccc(CN(C)CC2CCCN(CCc3ccccc3C)C2)c1 (stereo unspecified),16.4µM*,?,.,-11.6,?,-8.8%
O=C(CSc1nnc(SCc2ccc(Cl)cc2)s1)N/N=C/c1c[nH]c2ccccc12,?,?,22.4µM*,1.3,-5.8,-0.5%
COC(=O)c1ccc(N(C(=O)CNC(=O)c2ccco2)C(C(=O)NC2CCCC2)c2ccco2)cc1 (stereo unspecified),?,23.1µM*,0.0%,6.8,6.2,-0.9%
CCN(CC(=O)NCc1ccc(Cl)cc1)C(=O)CSc1cc(C)ccc1C,?,?,1.1%,-57.5*,45.1,-4.1%
Cc1ccccc1-c1cc(C(=O)N/N=C/c2cccnc2)c2ccccc2n1,?,?,6.6%,25.4,4.6,-10.9%
COc1cccc(NC(=S)NC(=O)/C=C/c2ccco2)c1,18.4µM*,14.6µM*,2.7%,31.5,-4.1,?
COc1ccc(S(=O)(=O)CC2(O)CCN(C(=O)CC(C)C)CC2)cc1,3.1%,6.7%,11.8%,-4.8,-5.5,9.0%
Cc1ccc(CN2CCN(Cc3ccncc3)CC2CCO)o1 (stereo unspecified),3.8%,?,2.7%,-8.3,-12.3,0.5%
CC(C)C[C@H]1COCCS(=O)(=O)N1Cc1cccc(Cl)c1,14.6µM*,?,.,8.6,4.0,.
c1ccc2c(c1)ncn2CCCOc1ccc2c(c1)CCC2,?,20.6µM*,4.6%,-53.4*,3.4,-1.9%
Cc1cc(C)cc(OCC(=O)Nc2cccc(S(=O)(=O)NC3=NCCC3)c2)c1,-24.4%,?,1.9%,-1.6,-14.8,-18.3%
CSc1ncccc1C(=O)NCCc1ccccc1F,6.1%,-1.6%,.,-26.1,-26.0,-4.2%
Cc1nn(Cc2ccc(Cl)cc2)c(C)c1NC(=O)C1CC=CCC1C(=O)O (stereo unspecified),?,16.4µM*,5.9%,9.3,2.4,7.2%
COc1ccc2[nH]c(C(=O)NCc3ccccc3)cc2c1,1.3%,0.3%,1.2%,-1.9,-20.2,?
COCC1CCCN(Cc2ccc3c(c2)CN(C(=O)c2ccc(-n4cccn4)cc2)CCO3)C1 (stereo unspecified),7.4%[9.04 µM],-0.1%,.,.,.,.
